Hits are enriched below; roughly 1.6% of the tested compounds scored in any of these assays.
SARS 3CLpro inh – SARS-CoV 3CLpro protease inhibition; inhibition, % at 6 µM; recombinant SARS-CoV 3CLpro, quenched FRET peptide cleavage; 290,000 tested, 0.14% active; P0C6X7; in the data active = inhibition above about 12%
BH1578 lux ind – inducers of Vibrio cholerae quorum light production without autoinducers | V. cholerae BH1578 lux reporter, luminescence, 6 h | activation, % at 18.7 µM | 350,000 tested, 0.16% active | AID 588436; in the data active = activation mostly above about 9.7%, no sharp cut-off
PrPC surface inh – cell surface PrPC inhibition, primary TR-FRET screen | inhibition, % at 13.8 µM | TR-FRET read-out | 370,000 tested, 0.43% active | P04156 | AID 720596; in the data active = inhibition above about 24%; also: 0% = median of the test wells and 100% = reference compound wells
PfHsp40 rescue – rescue of PfHsp40-mediated yeast toxicity; S. cerevisiae expressing PfHsp40, growth rescue, ATP luminescence; growth rescue, % at 12.5 µM; 340,000 tested, 0.68% active; AID 504582; in the data active = growth rescue above about 28%, passing the limit was not always enough;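 also: yeast W303a lacking pdr1 and pdr3 grown in galactose medium; growth measured after three days at 30 °C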
PriA SSB inh – inhibitors of Klebsiella pneumoniae PriA binding to SSB C-terminal tail. AlphaScreen SSBct-PriA binding, biotinylated peptide. inhibition, % at 33 µM. 430,000 tested, 0.6% active; in the data active = inhibition mostly above about 37%, no sharp cut-off; inactive = mostly below about 20%;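 also: plate controls were negative control peptide for no effect and reference peptide for full effect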
PrP 5UTR inh – inhibition of PrP 5' UTR reporter expression | cell-based PrP 5' UTR mRNA reporter, plate reader | inhibition, % (concentration not given with the values) | 340,000 tested, 0.35% active; in the data active = inhibition above about 52%; also: 0 = median of the neutral control wells
An asterisk follows results filed as active; i = inactive; / = no result shown; ! = repeats disagree.

SMILES | SARS 3CLpro inh | BH1578 lux ind | PrPC surface inh | PfHsp40 rescue | PriA SSB inh | PrP 5UTR inh
COc1ccc(C=NNc2cc(N3CCCC3)nc(N3CCCC3)n2)cc1 | / | / | / | / | 49* | /
Cc1ccc(O)c(Nc2nc(-c3ccccc3)nc3ccccc23)c1 | -9 | -1 | 2 | 0 | -8 | -9
O=C(NN=Cc1c(O)ccc2ccccc12)c1ccc[n+](CCO)c1 | / | / | / | / | 41* | /
CN(C)CCCN(C(=O)c1ccc(S(=O)(=O)N(C)Cc2ccccc2)cc1)c1nc2cc3c(cc2s1)OCO3 | 1 | / | -15 | 1 | 40*! | -1
CCCCCCSc1ccc(-c2nc3ccc(C)cn3c2NCCCC)cc1OC | / | / | 8 | / | / | /
CCOC(=O)c1sc(-c2ccc(Br)cc2)cc1N | 0 | -2 | 2 | 1 | -12 | -155
Cc1c(Cl)cccc1S(=O)(=O)N[C@H]1CCN(c2nccs2)C1 | / | / | / | / | 5 | /
Nc1ncn([C@@H]2O[C@H](CO)[C@@H](O)[C@H]2O)c(=O)n1 | / | 0 | 42* | -1 | 4 | 15
COc1ccc(CCNC(=O)CSc2ccc(-c3ccccc3)nn2)cc1OC | 6 | -4 | 1 | -1 | -3 | -18
COc1ccc(C(=O)NNC(=O)c2cccn(Cc3ccc(F)cc3)c2=O)cc1 | / | / | / | / | -4 | /
COc1cc(C2Nc3ccccc3C(=O)N2c2ccc(Cl)cc2)c(Cl)cc1OCC(=O)O (configuration not stated) | -1 | i | -3 | 1 | -9 | -23
Cc1ccc(S(=O)(=O)N2CCOCC2)cc1NC(=O)CNCc1ccccn1 | -4 | 0 | -6 | 1 | 44* | -21
CN(C)C(=O)CSc1cccc2cccnc12 | 5 | -1 | -8 | 0 | 94* | -12
C/C(=C\C(=S)Nc1ccccc1)Nc1ccc2ccccc2c1 | 1 | 0 | -7 | -2 | 67* | -46
CC1C(=O)NCCN1C(=O)c1ccco1 (configuration not stated) | / | / | / | / | -11 | /
COc1ccc(OCC(=O)Nc2ccc(N3CCN(C(=O)c4ccccc4)CC3)c(Cl)c2)cc1 | 8 | i | 7 | 39* | 7 | -34
CCCN1CCCc2cc(CCNS(=O)(=O)CC(C)C)ccc21 | / | / | / | / | 74* | /
S=C1SCN(Cc2ccccn2)CN1Cc1ccco1 | -4 | i | 0 | 2 | 48* | -3
CCOC(=O)[C@]12Cc3cc(C)ccc3[C@H]1N(C1CCCCC1)C(=O)c1cc(OC)ccc12 | / | / | 38* | / | / | /
CCCCCc1ccc(OCCOCCn2c[n+](C)c3ccccc32)c(CCCCC)c1 | 3 | 0 | / | 55* | 20 | -25
COc1ccc(NC(=O)c2ccccc2)c([N+](=O)[O-])c1 | 1 | 0 | -21 | 0 | 4 | -63
CCCN1CCCc2cc(CCNS(=O)(=O)CCC)ccc21 | / | / | / | / | 112* | /
O=C(O)Cn1cc2c(n1)CCCCC2 | -4 | / | -3 | 30* | -6 | -6
CCN(CC)N=Nc1[nH]nc2nc(C)cc(C)c12 | 4 | 7 | 0 | 45* | -22 | -8
COC(=O)C(=NNc1ccc(Cl)cc1)Sc1nnc(-c2ccc(OC)cc2)n1C | / | / | / | / | 116* | /
SMILES | SARS 3CLpro inh | BH1578 lux ind | PrPC surface inh | PfHsp40 rescue | PriA SSB inh | PrP 5UTR inh
O=c1c2[nH]c3ccccc3c2ncn1CCCn1ccnc1 | 0 | 0 | -9 | 1 | -1 | -12
CN(C)c1ccc(CCCNC(=O)C2CC2)cc1 | / | / | / | / | -11 | /
Cc1ccc(CN2CCCCC(NC(=O)c3ccc(-c4ccccc4)cc3)C2=O)cc1 (configuration not stated) | / | / | 1 | / | / | /
Cn1nc(CN(Cc2ccco2)C(=O)c2cccnc2)cc1C1CC1 | / | / | / | / | -7 | /
N#CC1=C(N)Oc2cc(N)ccc2C1c1cccc(F)c1 (configuration not stated) | 7 | i | 8 | 1 | 6 | -20
OCCCNC(=S)Nc1ccc2nc(-c3ccccn3)c(-c3ccccn3)nc2c1 | -1 | i | -33 | -1 | 72* | -5
O=C1C2CCCCC2C(=O)N1c1ccc(NC2CCN(Cc3ccccc3)CC2)c([N+](=O)[O-])c1 (configuration not stated) | 4 | 0 | -19 | 1 | 31 | -9
COCC(=O)N1CCCc2ccc(NS(=O)(=O)c3ccc(F)cc3C)cc21 | / | / | / | / | 2 | /
Cn1c(=O)c2c(ncn2CC(=O)N2CC(S(=O)(=O)Cc3ccco3)C2)n(C)c1=O | / | / | / | / | -4 | /
COc1cccc2c(=O)n(CC(=O)Nc3cccc(F)c3)ccc12 | 0 | 0 | -5 | -1 | -14 | -16
Cc1cccc(NC(=S)NNC(=O)c2csc3c2CCCC3)c1 | 7 | i | 9 | 141* | 17 | -25
